About 4,300 (8.3%) of roughly 52,000 compounds were called active. Rule as the data show it: active = survival mostly below about 52% (no sharp cut-off); inactive = mostly above about 56%. Many of the other results were omitted from the sample, so actives are more common in it than they were.

The subject of the assay is DeltatarO mutant. The experiment in a line: growth inhibition of S. aureus wild type versus tarO mutant, primary screen, teichoic acid synthesis inhibitors, RN4220, OD600 (AID 463173). The conditions noted are these: OD600, 18 h, hits give low values, screened at 18.75 µg/mL (by protocol).
Regarding `O=C(c1ccc2c(Cl)c3c(nc2c1)CCCC3)N1CCN(c2ccc(Cl)cc2)CC1`, the survival is 92% (inactive).

For the molecule `COCCNC(=O)C1CC(=O)N(c2ccc(C)cc2)C1` (configuration not stated), the survival is 82% (inactive).

In the case of `Cc1ccnc(NC(=O)c2c(C)oc3ncn(CC(C)C)c(=O)c23)c1`, the survival was 92% (inactive).

For `COc1cc(C(CC(=O)Nc2cccc(C(C)=O)c2)N2Cc3ccccc3C2=O)cc(OC)c1OC` (configuration not stated), the survival was 67% (inactive).

On to `Cc1ccc(CNC(=O)c2cc(=O)c3cc(C)c(C)cc3o2)cc1`, for which the survival is 77% (inactive).

Take `CCOc1ccc(Sc2cc(C(=O)NC(C)c3ccccc3)c3ccccc3n2)cc1` (configuration not stated): the survival is 75% (inactive).

On to `Cc1cccc(N2CCN(CCNC(=O)Nc3ccc(Cl)cc3)CC2)c1C`, for which the survival is 66% (inactive).

Take `O=C(CSc1nccn1Cc1ccccc1)NC1CCCC1`: the survival is 69% (inactive).

With `Cc1ccc(-c2nc(N3CCN(c4ccccc4Cl)CC3)c3ccccc3n2)cc1`, the survival was 52% (inactive).

Regarding `CCCC(=O)Oc1c(Sc2ccc(Cl)cc2)c(C)nn1-c1ccccc1`, the survival was 23% (active).

For the molecule `COc1cc(C(=O)N2CCN(c3ccc(Nc4ccccc4)nn3)CC2)cc(OC)c1OC`, the survival was 80% (inactive).

On to `CCOc1ccc(C2C(=O)N(C3CCCCCC3)CC(=O)N2Cc2ccc(F)cc2)cc1OC` (configuration not stated), for which the survival was 117% (inactive).

Turning to `CCOc1cccc2cc(-c3cn4c(n3)sc3ccccc34)c(=O)oc12`, the survival was 72% (inactive).

In the case of `Cc1ccc(Cl)cc1N1CCN(c2nc3ccc(C(=O)c4ccccc4)cc3n3cnnc23)CC1`, the survival was -4% (active).

For the molecule `Cc1ccc(-c2nnn(CC(=O)N(CC(=O)NCCC(C)C)c3ccc(F)cc3)n2)cc1`, the survival was 41% (active).

Take `CCCNC(=O)c1cc2nc(-c3ccc(Br)cc3)cc(C(F)(F)F)n2n1`: the survival is 51% (active).

Regarding `Cc1csc2nc(CCNS(=O)(=O)c3ccccc3)cn12`, the survival was 79% (inactive).

Regarding `CCOc1ccc(-c2cc(C(=O)Nc3ccc(NC(C)=O)cc3)no2)cc1`, the survival is 61% (inactive).

Turning to `CCOC(=O)Cc1ccc(NC(=O)N2CCC(CN3CCCCCC3)CC2)cc1`, the survival was 80% (inactive).

On to `COc1ccccc1CNC(=O)CSc1ncc2c(n1)-c1cc(Cl)ccc1N(Cc1ccccc1)S2(=O)=O`, for which the survival is 80% (inactive).

Turning to `Cc1ccc(CNC(=O)c2ccc3c(c2)nc2n3CCCC2)cc1`, the survival is 86% (inactive).

Regarding `Cc1ccc2nc(N3CCC(C(=O)N4CCN(c5cccc(Cl)c5)CC4)CC3)[nH]c2c1`, the survival was 68% (inactive).

Regarding `CCC(C)NC(=O)c1cn(CC)c2ccc(S(=O)(=O)N3CCCCC3)cc2c1=O` (configuration not stated), the survival was 84% (inactive).

As to `Cc1ccc(C)c(N2CCN(C(=O)C3CCCN(Cc4nc(-c5cccc(Cl)c5)oc4C)C3)CC2)c1` (configuration not stated), the survival was 78% (inactive).

On to `C=CCc1ccccc1OCc1nc2ccccc2n1CC`, for which the survival was 49% (inactive).

Take `Cc1ccc(C)c(NC(=O)c2cc(=O)c3cc(C)cc(C)c3o2)c1`: the survival is 70% (inactive).

Regarding `Clc1cccc(-c2ccc(CNCCSc3nnnn3-c3ccccc3)o2)c1`, the survival is 30% (active).

`COc1cccc(CN(CCO)Cc2ccccc2)c1OC`: the survival is 91% (inactive).

In the case of `CCOc1ccccc1NC(=O)C(=O)c1cc(C)n(-c2ccc(F)cc2)c1C`, the survival was 114% (inactive).

`CCC(C(=O)NCc1ccco1)n1nc(C)c2c(C)n(-c3ccc(C)cc3)nc2c1=O` (configuration not stated): the survival was 73% (inactive).

For the molecule `O=C(C1CCCN(S(=O)(=O)c2cccs2)C1)N1CCN(c2ccccc2F)CC1` (configuration not stated), the survival is 85% (inactive).

For the molecule `COc1ccc(OC)c(S(=O)(=O)NCCc2sc(-c3ccc(C)cc3)nc2C)c1`, the survival is 94% (inactive).

For `Cc1cccc(Nc2nc(Nc3cccc(C)c3)nc(N3CCOCC3)n2)c1`, the survival is 1% (active).

With `Nc1cc(=O)nc(SCC(=O)Nc2ccc(F)cc2)n1-c1cccc(Cl)c1`, the survival is 145% (inactive).

With `COc1ccc(OCC(=O)Nc2ccc3oc(-c4ccncc4)nc3c2)cc1`, the survival was 87% (inactive).

As to `COc1ccc2c(c1)c1c(c(=O)n(-c3ccc(F)c(Cl)c3)c(=O)n1CC(N)=O)n2C`, the survival was 96% (inactive).

Consider `CCC(CC)C(=O)Nc1cccc(-c2nc3ccccc3s2)c1`, for which the survival is 53% (inactive).

In the case of `Cc1ccc(C)c(OCC(=O)Nc2ccc(S(=O)(=O)Nc3onc(C)c3C)cc2)c1C`, the survival was 165% (inactive).

Turning to `COc1cc(NS(=O)(=O)c2cc(Br)cc3c2N(C(=O)C2CC2)CC3)cc(OC)c1`, the survival is 99% (inactive).

As to `COc1cccc(-c2noc(COc3cccc(C)c3C)n2)c1`, the survival is 84% (inactive).

On to `CCc1cccc(NC(=O)Nc2ccc3c(c2)N(C)C(=O)c2ccccc2S3)c1`, for which the survival was 26% (active).

Take `Cc1cc(C)cc(NC(=O)CCc2c(C)nc3c(c2C)c(=O)n(C)c(=O)n3C)c1`: the survival is 64% (inactive).

Turning to `COc1ccc(NC(=O)CSc2nc(-c3cccs3)cc(C(F)(F)F)n2)c(OC)c1`, the survival was 57% (inactive).

Turning to `CCOC(=O)c1[nH]c2ccccc2c1NC(=O)c1ccc(OCC)cc1`, the survival was 75% (inactive).

With `COc1ccc(C2CC3(CC(C)(C)NC(=O)N3)Oc3cc(O)ccc32)cc1` (configuration not stated), the survival is 102% (inactive).

On to `CCCN1CCc2nc(N3CCN(c4ncccn4)CC3)ncc2C1`, for which the survival was 75% (inactive).

On to `Cn1nc(C(=O)NCc2cccc(Cl)c2)c2c1-c1ccccc1SC2`, for which the survival is 74% (inactive).

Turning to `Cc1cccc(C)c1NC(=O)c1ccc2nc(CCc3ccccc3)oc2c1`, the survival was 69% (inactive).

Regarding `CCOC(=O)c1scc(-c2ccccc2)c1S(=O)(=O)N1CCN(c2ccccc2OC)CC1`, the survival was 94% (inactive).

As to `CC(NC(=O)c1ccccc1)c1nc2ccccc2n1Cc1ccc(Cl)cc1` (configuration not stated), the survival is 83% (inactive).

For the molecule `Cc1ccc(NS(=O)(=O)c2ccc3c(c2)N(C)C(=O)CC(=O)N3C)cc1Cl`, the survival is 72% (inactive).

With `CCOC(=O)C1CCN(c2c(C(=O)c3ccc(OCC)cc3)cnc3ccc(OC)cc23)CC1`, the survival was 37% (inactive).

Consider `CC(C)c1ccc(NC(=O)CCNS(=O)(=O)c2cccc3nsnc23)cc1`, for which the survival was 50% (inactive).

Take `COc1cc(C(Nc2ccc(S(=O)(=O)N3CCCC3)cc2)C(=O)NC(C)(C)C)cc(OC)c1OC` (configuration not stated): the survival was 77% (inactive).

Consider `Cc1cccc(S(=O)(=O)c2cn(Cc3ccc(F)cc3)c3cc(N4CCCCC4)c(F)cc3c2=O)c1`, for which the survival was -2% (active).

For the molecule `O=C(Cn1ncc2c(=O)oc3ccccc3c21)NCc1ccc(Cl)cc1`, the survival is 86% (inactive).

As to `Cc1cc(-c2ccccc2)n2ncc(C#N)c2n1`, the survival is 96% (inactive).

On to `O=S(=O)(c1ccc(Cl)cc1)c1nc(-c2ccccc2)oc1N1CCN(c2ccccc2)CC1`, for which the survival was 86% (inactive).

Turning to `O=S(=O)(c1cccc(Cl)c1)c1nnn2c1nc(NC1CCCCCC1)c1sccc12`, the survival was 106% (inactive).

With `COc1cc([N+](=O)[O-])ccc1NC(=O)N1CCC2(CC1)Nc1ccccc1-n1cccc12`, the survival is 37% (active).

Regarding `COc1ccc(-c2noc(CN(C(=O)Cc3ccc(C)cc3)C(C)C)n2)cc1`, the survival was 16% (active).

As to `Cc1ccccc1Cn1c2ccccc2c2cnn(CC(=O)NCCc3ccccc3)c(=O)c21`, the survival is 96% (inactive).

On to `Cc1ccc(OCCCC(=O)Nc2ccc3c(c2)OCO3)cc1`, for which the survival was 100% (inactive).

In the case of `Cc1nnc(NC(=O)CSc2nccn2Cc2ccc(F)cc2)s1`, the survival is 0% (active).

As to `CCOc1ccccc1CN1CCc2nc(N3CCN(c4ccccc4F)CC3)ncc2C1`, the survival was -4% (active).

Regarding `CC(C)Oc1ccc(CNC(=O)CCn2c(=O)c3cccn3c3ccc(F)cc32)cc1`, the survival is 48% (inactive).

Take `Cc1ccc(-c2onc(C)c2C)cc1S(=O)(=O)NC1CCC(C)CC1` (configuration not stated): the survival is 82% (inactive).

Turning to `Cc1ccc(CNC(=O)c2cc3sc(Cl)cc3n2C)cc1`, the survival is 80% (inactive).

As for `COc1ccc(NC(=O)C(C)N2Cc3ccccc3C2=O)cc1OC` (configuration not stated), the survival was 101% (inactive).

Regarding `Cc1oc(-c2ccc(Cl)cc2)nc1CS(=O)CC(=O)NCc1ccc(Cl)cc1` (configuration not stated), the survival was 63% (inactive).

On to `CCOc1ccccc1CN(CCc1ccc2c(c1)OCO2)Cc1cc(OC)c(OC)cc1OC`, for which the survival was 56% (inactive).

As for `Cc1ccc(NC(=O)CSc2nc(=O)n(CCCN(C)C)c3c2CCC3)cc1F`, the survival is 71% (inactive).

Consider `Cc1nn(C)c2c1c(C(F)(F)F)cc(=O)n2CC(=O)NCCC(C)C`, for which the survival was 95% (inactive).

`Cc1cccc(NC(=O)CSc2ccc(-c3ccccn3)nn2)c1`: the survival was 103% (inactive).

In the case of `COc1ccc(Cn2cc(C(=O)c3ccc(F)cc3)c(=O)c3cc4c(cc32)OCCO4)cc1`, the survival is 66% (inactive).

`CC1CCc2onc(C(=O)N3CCN(c4cccc(C(F)(F)F)c4)CC3)c2C1` (configuration not stated): the survival is 37% (active).

As for `CN(C)S(=O)(=O)c1ccc(S(=O)(=O)N2CCN(C=O)CC2)cc1`, the survival was 105% (inactive).

`Cc1cccn2c(Nc3ccccc3)c(-c3cccs3)nc12`: the survival was 89% (inactive).

On to `CCn1cc(S(=O)(=O)c2ccccc2)c(=O)c2cc(F)c(N3CCCC3)cc21`, for which the survival is 107% (inactive).

On to `CC(C)c1ccc2oc(-c3ccc(NC(=O)c4cccc(Br)c4)cc3)nc2c1`, for which the survival is 44% (active).

With `CCc1ccc(NC(=O)C2CCN(S(=O)(=O)c3cccc(-c4noc(C)n4)c3)CC2)cc1`, the survival was 77% (inactive).

Consider `CCN1CCN(CCCNC(=O)c2cc3c(=O)n(CC)c4ccccc4c3s2)CC1`, for which the survival was 97% (inactive).

Take `Cn1c(=O)c2sccc2n2c(CCC(=O)N3CCN(c4cccc(Cl)c4)CC3)nnc12`: the survival is 193% (inactive).

As to `COc1cc(NC(=O)CSc2ccc(-c3sc(C)nc3C)nn2)cc(OC)c1`, the survival was 6% (active).

`Cc1ccc(-n2nc(C(=O)N3CCN(c4cccc(C(F)(F)F)c4)CC3)c3c4ccccc4n(C)c3c2=O)cc1`: the survival is 95% (inactive).

On to `CCOC(=O)c1cc2c(=O)n3ccccc3nc2n(Cc2ccco2)c1=NC(=O)c1ccc(C(C)(C)C)cc1`, for which the survival was 36% (active).

For the molecule `Cc1ccc2occ(CC(=O)Nc3ccc(S(=O)(=O)N4CCC(C)CC4)cc3)c2c1`, the survival is 55% (active).

In the case of `Cc1ccc2oc(-c3ccc(C)c(NC(=O)c4ccc5c(c4)OCCO5)c3)nc2c1`, the survival is 48% (inactive).

Turning to `CCSc1nc(-c2ccccc2)nc2c1Cc1c(CO)cnc(C)c1O2`, the survival was 93% (inactive).

Take `CCN(CC)CCNC(=O)c1ccc2c(c1)sc1nc(-c3ccc(F)cc3)cn12`: the survival is 29% (active).

Regarding `CNC(=O)C1CCC(Cn2c(=O)c3sccc3n(CC(=O)Nc3ccccc3)c2=O)CC1` (configuration not stated), the survival was 75% (inactive).

As for `Cc1ccc(-n2c(-c3ccco3)nc3c(cnn3-c3ccc(C)cc3)c2=O)cc1`, the survival is 81% (inactive).

In the case of `CCOC(=O)CNC(=O)c1cc2c(=O)n3cccc(C)c3nc2s1`, the survival is 179% (inactive).

Turning to `CCN(CC)S(=O)(=O)c1nnc(NC(=O)COc2ccccc2)s1`, the survival was 100% (inactive).

On to `Cc1ccc(C)c(Cn2c(C(C)NC(=O)c3ccccc3)nc3ccccc32)c1` (configuration not stated), for which the survival was 88% (inactive).

For the molecule `CNC(=S)NC1CC2CCCC(C1)N2Cc1ccco1` (configuration not stated), the survival is 80% (inactive).

`CCN(CC)S(=O)(=O)c1ccc(-c2nnc(SCC(=O)N3CCCC3)n2CC)cc1`: the survival was 103% (inactive).

(Values after PubChem BioAssay AID463173 (ICCB-Longwood Screening Facility, Harvard Medical School, 2010).)
